Experimental data: publication PMC4552634, “A New Set of Chemical Starting Points with Plasmodium falciparum Transmission-Blocking Potential for Antimalarial Drug Discovery” (PLoS ONE, 2015)
Read-outs that look alike come from different tables or passages of the source. About 3,200 (25%) of roughly 13,000 compounds showed an effect of 50% or more. This is one part of the list.

System: P. falciparum stage V gametocytes
Set-up: BacTiter-Glo ATP luminescence viability of purified stage V gametocytes in 384-well plates, per cent inhibition versus DMSO
Conditions: 48 h, 5 µM, inhibitor

| Structure (SMILES) | % Inhibition [%] | % Inhibition (% Inhibition) [%] |
| --- | --- | --- |
| O=C(N[C@@H](CC1CCCCC1)C(=O)NC1CCCc2ccccc21)c1ccc(O)c(-c2cccc(C(F)(F)F)c2)c1 (stereo partly drawn) [TCMDC-140821] | 14.55 | – |
| O=S(=O)(NCCN1CCCC1)c1ccc(-c2ccc(CNC3Cc4ccccc4C3)cc2)cc1F [TCMDC-132237] | 105.2 | – |
| CC(=O)Nc1cccc(C(=O)Nc2cccc(-c3ccc(-c4nc5cc(F)ccc5[nH]4)s3)c2)c1 [TCMDC-132142] | 5.899 | – |
| CC(C)c1ccc(CN2CCC(NC(=O)c3ccc(-c4cccc(Cl)c4)s3)CC2)cc1 [TCMDC-134347] | -17.88 | – |
| CC(=O)Oc1c(C2CCN(CCCCNC(=O)c3ccc(NC(=O)c4ccc(Cl)cc4)cc3)CC2)ccc2c1CCCC2 [TCMDC-138649] | 92.78 | – |
| COc1cccc(Cc2cnc3nc(N)nc(N)c3c2C)c1 [TCMDC-138060] | -3.76 | – |
| COc1ccc(C2CC(=O)C3=C(C2)NC(C)=C(C(=O)OC(C)C)C3c2ccccc2F)cc1OC (stereo not drawn) [TCMDC-124038] | 37.21 | – |
| O=C(NCCc1ccc(Cl)c(Cl)c1)c1ccc(CNC(=O)c2ccc(O)c(-c3ccc(Cl)c(Cl)c3)c2)cc1 [TCMDC-140872] | 8.428 | – |
| Cc1cccc(CN2CCC(Oc3ccc(NC(=O)c4cccs4)cc3Cl)CC2)n1 [TCMDC-133964] | 24.07 | – |
| CCOc1ccccc1CNc1nccc(NCc2ccccc2OC)n1 [TCMDC-135119] | 40.21 | – |
| O=C(NC1CCN(Cc2ccccc2)CC1)c1ccc(-c2nc3cc(Cl)c(Cl)cc3[nH]2)c(F)c1 [TCMDC-140083] | 2.132 | – |
| CCCCCCCCCCN1C(=O)C2C(CCCCNC(C)=O)NC3(C(=O)N(Cc4ccc(C(C)(C)C)cc4)c4ccccc43)C2C1=O (stereo not drawn) [TCMDC-139772] | 47.42 | – |
| C=CCc1cccc(C)c1OCCCON1C(N)=NC(N)=NC1(C)C [TCMDC-131307] | 8.677 | – |
| CC1CCc2sc(-c3nnc(SC(C)C(=O)NC4CC4)o3)cc2C1 (stereo not drawn) [TCMDC-124866] | 6.4 | – |
| CC(Cc1ccc(OCCN2CCN(c3cccc(Cl)c3)CC2)cc1)NCC(O)c1cccc(Cl)c1 (stereo not drawn) [TCMDC-131533] | 18.65 | – |
| CCC/C=C/c1c(CNCCCNc2cc(=O)c3ccccc3[nH]2)sc(CC)c1Br [TCMDC-140971] | 58.98 | – |
| O=C(Nc1cccc(-c2nc3ccccc3s2)c1)c1ccccc1[N+](=O)[O-] [TCMDC-125736] | -19.42 | – |
| CC(C)N1CCC(NC(=O)N2CCCN(c3ncnc4cc(-c5ccc(Cl)cc5)sc34)CC2)CC1 [TCMDC-134390] | -12.69 | – |
| CCn1c(SCc2ccccc2)nc2c1c(=O)[nH]c(=O)n2C [TCMDC-125734] | -6.834 | – |
| Cc1cc(NCCC(=O)NCCc2ccccc2)nc(NCCc2ccc(F)cc2)n1 [TCMDC-134782] | 63.79 | – |
| COc1ccc2ncc(F)c(CCN3CC(O)C(CNCc4nc5c(cc4Cl)OCC(=O)N5)C3)c2n1 (stereo not drawn) [TCMDC-136079] | – | 2.766 |
| CCC1CCCCN1S(=O)(=O)c1ccc(NC(=O)c2cc(C)on2)cc1 (stereo not drawn) [TCMDC-124618] | -16.01 | – |
| Oc1ccc(CCCNc2nc(NCc3ccccc3-c3ccccc3)nc(N3CCNCC3)n2)cc1 [TCMDC-133391] | 23.94 | – |

| Structure (SMILES) | % Inhibition [%] | % Inhibition (% Inhibition) [%] |
| --- | --- | --- |
| CN1CCN(c2ccnc3ccc(NC(=O)Cc4ccc(OCc5ccccc5)cc4)cc23)CC1 [TCMDC-139349] | 24.22 | – |
| CCOc1c(OC)ccc2c1CCN(CCN1CCC(NC(=O)c3ccc(-c4cccc(C(F)(F)F)c4C(F)(F)F)cc3)CC1)C2 [TCMDC-135432] | -45.25 | – |
| N=c1n(Cc2ccccc2)c2ccccc2n1CC(O)c1ccc(Cl)cc1 (stereo not drawn) [TCMDC-124078] | 66.41 | – |
| CCNc1cc(C(=O)N[C@@H](Cc2ccccc2)[C@H](O)CNCc2cc(OC)cc(OC)c2)cc(N2CCCC2=O)c1 [TCMDC-134572] | -8.682 | – |
| CN1CCCN(Cc2ccc(-c3ccc(NC(=O)c4ccc(Cl)cc4)cc3)cc2)CC1 [TCMDC-132585] | -0.9433 | – |
| NC(N)=NC(=O)Nc1cc(Cl)c(Cl)c(Cl)c1 [TCMDC-137465] | -8.846 | – |
| COc1ccc(-c2cccc(NC(=O)c3ccccc3)c2)cc1CN1CCCN(C)CC1 [TCMDC-132627] | 80.03 | – |
| CN(C)C(=O)CCCn1c(CNCCCNc2cc(=O)c3ccccc3[nH]2)cc2c(Cl)cc(Cl)cc21 [TCMDC-140466] | -27.37 | – |
| CS(=O)(=O)CCNCc1cccc(-c2ccc3c(Nc4cc(O)c(Cl)cc4F)ccnc3c2)c1 [TCMDC-138435] | -21.48 | – |
| Cc1c(C)n(C2CCCCC2)c2ncnc(OC3CCN(CC(=O)NC4CC4)CC3)c12 [TCMDC-124853] | 15.8 | – |
| CC(=O)Nc1nc(C(=O)Nc2cccc(-c3cccc(-c4nc5c(C)cccc5[nH]4)c3)c2)cs1 [TCMDC-137130] | -6.466 | – |
| COc1ccc(-n2ccnc2SCC(=O)Nc2cc(C(F)(F)F)ccc2Cl)c(OC)c1 [TCMDC-123822] | 7.482 | – |
| CC(C)CNCc1cccc(-c2cccc(CN(CCN(C)C)C(=O)NCCc3ccccc3)c2)c1 [TCMDC-140620] | 102.4 | – |
| CNCc1ccc(-c2cccc(CNCc3ccc(-c4ccccc4)cc3)c2)c(C(=O)OC)c1 [TCMDC-139615] | 117.6 | – |
| CC(=O)OCCN1C(=O)c2ccc3c4c(ccc(c24)C1=O)C(=O)N(CCOC(C)=O)C3=O [TCMDC-123488] | 10.44 | – |
| Fc1ccc2nc(-c3ccc(-c4cccc(CN5CCN(c6ccncc6)CC5)c4)cc3)[nH]c2c1 [TCMDC-133822] | -6.554 | – |
| Cc1cc2nc(-c3ccc(C(=O)NCc4ccc(Cl)c(Cl)c4)cc3)[nH]c2cc1C [TCMDC-140430] | 14.5 | – |
| CC1CN=C(c2ccc(NC(=O)c3ccc(C(=O)Nc4ccc(C5=NCC(C)N5)cc4)cc3)cc2)N1 (stereo not drawn) [TCMDC-137474] | 8.984 | – |
| CS(=O)(=O)c1cccc(-c2cnc3[nH]cc(-c4ccc(C(=O)O)cc4)c3c2)c1 [TCMDC-136271] | 0.4612 | – |
| Cc1cc(NN=Cc2cccc(F)c2)c2cccc(C)c2n1 [TCMDC-142081] | -19.79 | – |
| CCCCCCCN1CC[C@@H](CCCc2ccnc3ccc(OC)cc23)[C@@H](CCN)C1 [TCMDC-139278] | 113.6 | – |
| O=C(Nc1cccc(-c2ccc(-c3nc4cc(C(F)(F)F)ccc4[nH]3)s2)c1)c1ccncc1 [TCMDC-136960] | -10.77 | – |
| N#Cc1ccc(N2CCN(Cc3cccc(-c4ccc(-c5nc6cc(C(F)(F)F)ccc6[nH]5)s4)c3)CC2)nc1.O=C(O)C(F)(F)F [TCMDC-133114] | -37.6 | – |

| Structure (SMILES) | % Inhibition [%] | % Inhibition (% Inhibition) [%] |
| --- | --- | --- |
| Nc1n[nH]c(-c2ccccc2Nc2ccnc3cc(-c4nccs4)ccc23)n1 [TCMDC-138301] | 14.85 | – |
| O=[N+]([O-])c1cccc(-c2ccc(C=NNc3cc(N4CCCC4)nc(N4CCCC4)n3)o2)c1 [TCMDC-124053] | 34.95 | – |
| CCN(CC)CCN(Cc1ccc(-c2ccc(C(F)(F)F)cc2)cc1)C(=O)Cn1c(CCc2ccc(F)c(C#N)c2)nc(=O)c2ccccc21 [TCMDC-140957] | 85.6 | – |
| O=[N+]([O-])c1ccc(Nc2nc(N/N=C/c3ccc(-c4ccc([N+](=O)[O-])cc4)o3)nc(Nc3ccccc3)n2)cc1 [TCMDC-123858] | -4.596 | – |
| O=C(Cc1ccccc1)NC(c1ccccc1)c1ccc2cccnc2c1O (stereo not drawn) [TCMDC-124383] | 92.16 | – |
| COc1cccc(NC(=O)NC2CCN(c3ccnc(Nc4ccc(F)cc4)n3)C2)c1 (stereo not drawn) [TCMDC-133602] | -32.07 | – |
| CCN(CC)CCCCNc1cc(-c2[nH]c(-c3c(Cl)cccc3Cl)nc2-c2ccc3cc(OC)ccc3c2)ccn1 [TCMDC-141249] | 85.02 | – |
| Cc1cc(N[C@@H](Cc2ccccc2)C(=O)NCc2cccc(F)c2)nc(NCCOc2ccccc2)n1 [TCMDC-134756] | 40.03 | – |
| O=C(Nc1ccc(-c2csc3nccn23)cc1)c1ccc(Cl)cc1 [TCMDC-137159] | 11.24 | – |
| CC(Oc1c(C2CCN(CCCCNC(=O)c3ccc(-c4ccc(Cl)cc4)cc3)CC2)ccc2c1CCCC2)C(N)=O (stereo not drawn) [TCMDC-134653] | 65.96 | – |
| c1ccc(-c2cc(NCCNc3cc(-c4ccccc4)nc4ccccc34)c3ccccc3n2)cc1 [TCMDC-137986] | 24.95 | – |
| O=C(N[C@@H](CC1CCCCC1)C(=O)NC1CCCc2ccccc21)c1ccc(O)c(-c2ccc(Cl)c(Cl)c2)c1 (stereo partly drawn) [TCMDC-140869] | 28.8 | – |
| O=C(Nc1cc(C(F)(F)F)cc(C(F)(F)F)c1)c1cccc([N+](=O)[O-])c1 [TCMDC-123503] | -13.95 | – |
| CCc1cc([C@H]2O[C@@H](n3cnc4c(NCC(c5ccccc5)c5ccccc5)nc(NCCNc5ccccn5)nc43)[C@H](O)[C@@H]2O)on1 [TCMDC-138085] | 3.442 | – |
| CC[C@H](N=C(Nc1ccc(C#N)cc1O)Nc1cccc(Cl)c1Cl)c1ccccc1 [TCMDC-140225] | 74.86 | – |
| Clc1ccc(Nc2nc3ccc(Cl)cc3nc2Nc2ccc(Cl)cc2)cc1 [TCMDC-137772] | 143.7 | – |
| Cc1cc(N[C@@H](Cc2ccccc2)C(=O)NC2CCCC2)nc(NCC2CCCCC2)n1 [TCMDC-134927] | -16.19 | – |
| Cc1ccc2[nH]c3c(c2c1)CC(C(=O)NCCC(C)C)NC31CCN(Cc2ccccc2)CC1 (stereo not drawn) [TCMDC-141090] | 28.05 | – |
| COc1ccc(C(=O)C2CC2CN2CC=C(c3c[nH]c4cccc(Br)c34)CC2)cc1 (stereo not drawn) [TCMDC-136801] | -30.41 | – |
| Cc1csc(-c2ncc(OC[C@@H](N)Cc3ccccc3)cc2-c2ccc3n[nH]c(C)c3c2)c1 [TCMDC-136087] | -8.857 | – |
| NC(=O)NC(=O)C=Cc1ccco1 [TCMDC-131644] | -0.9845 | – |
| N=C(N)c1ccc(NN=Cc2ccc(Oc3ccc(C(=N)N)cc3)cc2)cc1 [TCMDC-137493] | 43.38 | – |
| NCC1CCCN1Cc1cccc(-c2ccc(-c3nc4cc(C(F)(F)F)ccc4[nH]3)s2)c1.O=C(O)C(F)(F)F (stereo not drawn) [TCMDC-132992] | 36.35 | – |
